HP1b binding inh: blocks HP1-beta chromodomain binding to methylated histone tails | P83916 | Potency, µM (titrated, usually from 114 µM), without a hit: at the top dose activity change, negative = inhibition, actives largely listed as inhibitors | hit rate 0.56% among 390,000 | AlphaScreen HP1-beta / biotin-H3K9me3 peptide binding; further: nearly all actives have a fitted effect of over 70% in size
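Compound inhibition of the preformed complex between 50 nM HP1-beta and 50 nM biotinylated H3K9me3 peptide was read by AlphaScreen. Buffer was PBS pH 7.4 with 0.01% Tween-20. Incubations ran 30 min at room temperature, with 10 ug/mL donor/acceptor beads.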
Sfp PPTase inh: blocks B. subtilis Sfp PPTase activity; Potency, µM, without a hit: largest response in the series, negative = inhibition, actives largely listed as inhibitors; Biochemical Sfp PPTase activity, qHTS; hit rate 3.5% among 310,000; Q9F4F7; AID 1490;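 further: the enzyme is Sfp with the accession as filed and its product quenches rhodamine fluorescence; 0% = enzyme reaction without inhibitor and -100% = no enzyme wells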
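With Hepes-Na pH 7.6 buffer containing 10 mM MgCl2, Sfp (15 nM) modified BHQ-2-YbbR (12.5 uM) using rhodamine-CoA (5 uM). Two reads 30 minutes apart at 525/598 nm yielded each well's rate.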
JMJD2A Tudor: inhibitors of human JMJD2A Tudor domain; AlphaScreen JMJD2A-Tudor / H3K4me3 peptide binding; hit rate 4.4% among 390,000; O75164; Potency, µM (doses to about 114 µM), for inactives: top-dose activity change, negative = inhibition, usual class: inhibitors; further: on the % scale 0 is the no-effect control and ±100 the full control effect; nearly all actives have a fitted effect of over 50% in size
L3MBTL1 block: blocks human L3MBTL1; AlphaScreen L3MBTL1–H3K9me1 peptide binding; Q9Y468; Potency, µM (top dose mostly 57.1 µM), inactives show top-dose activity, negative = inhibition, most hits filed as inhibitors; hit rate 0.66% among 230,000; further: on the % scale 0 is the no-effect control and ±100 the full control effect; nearly all actives have a fitted effect of over 60% in size
Target sequence (Q9Y468 whole entry, looked up): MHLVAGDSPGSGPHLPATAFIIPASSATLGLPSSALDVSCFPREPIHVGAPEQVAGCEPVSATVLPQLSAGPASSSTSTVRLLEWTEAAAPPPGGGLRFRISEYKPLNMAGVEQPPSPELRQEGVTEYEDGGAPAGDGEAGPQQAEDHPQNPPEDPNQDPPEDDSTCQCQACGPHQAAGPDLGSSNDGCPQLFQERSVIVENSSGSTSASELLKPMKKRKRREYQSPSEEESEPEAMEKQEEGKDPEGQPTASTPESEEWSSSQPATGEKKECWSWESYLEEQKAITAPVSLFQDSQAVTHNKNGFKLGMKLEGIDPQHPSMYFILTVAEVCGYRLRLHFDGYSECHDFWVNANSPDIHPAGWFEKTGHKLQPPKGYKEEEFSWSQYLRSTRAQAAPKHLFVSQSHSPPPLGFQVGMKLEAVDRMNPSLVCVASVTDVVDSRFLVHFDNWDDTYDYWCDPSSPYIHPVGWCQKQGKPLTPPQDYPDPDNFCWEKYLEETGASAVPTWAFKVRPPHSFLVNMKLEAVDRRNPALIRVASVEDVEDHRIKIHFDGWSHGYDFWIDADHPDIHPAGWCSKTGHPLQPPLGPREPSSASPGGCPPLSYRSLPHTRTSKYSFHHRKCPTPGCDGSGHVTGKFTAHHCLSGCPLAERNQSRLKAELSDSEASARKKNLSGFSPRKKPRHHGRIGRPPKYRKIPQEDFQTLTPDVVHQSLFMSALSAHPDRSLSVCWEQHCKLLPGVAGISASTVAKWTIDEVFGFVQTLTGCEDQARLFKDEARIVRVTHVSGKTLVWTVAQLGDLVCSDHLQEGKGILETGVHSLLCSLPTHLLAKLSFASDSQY
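First, the protein-peptide complex forms for 30 min at room temperature (L3MBTL1 50 nM, biotinylated H3K9me1 peptide 75 nM). Next, compounds are pin-transferred and incubated 30 min. Finally, AlphaScreen beads are added and read after 30 min.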
BAZ2B inh: blocks human BAZ2B; AlphaScreen BAZ2B-H3K14Ac peptide displacement; Potency, µM (doses to about 114 µM), inactives show top-dose activity change, negative = inhibition, most hits filed as inhibitors; hit rate 4.4% among 360,000; AID 504333; further: on the % scale 0 is the no-effect control and ±100 the full control effect; nearly all actives have a fitted effect of over 60% in size
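BAZ2B 50 nM plus b-H3(5-23)K14Ac 50 nM, PBS pH 7.4/0.01% Tween-20, 30 min RT; compound added (max 110 uM), 30 min RT; streptavidin donor/Ni-chelate acceptor beads 10 ug/mL final, 20 min dark; AlphaScreen read.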
G9a block: G9a (human) methyltransferase inhibition; AID 504332; G9a H3K9 monomethylation, AlphaScreen, 2 h; hit rate 8.8% among 350,000; Q96KQ7; Potency, µM (top dose mostly 102 µM), without a hit: at the highest dose activity, negative = inhibition, most hits filed as inhibitors; further: on the % scale 0 is the no-effect control and ±100 the full control effect; nearly all actives have a fitted effect of over 75% in size
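Using a bead-based AlphaScreen, monomethylated H3K9 product from 2 h room-temperature reactions (G9a 20 nM, peptide 500 nM, SAM 20 uM) was detected with 0.5 ug/mL rabbit anti-H3K9me1 antibody.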
The depositor's hits bear a star; ? = inconclusive; nt = no result given; [ ] = remark or other dose. In the library only some 12% were active in any assay of this set; here they are far more common. The call rests on the fitted dose curve; in most records, active means well fitted curve in the direction sought with a large enough effect; inconclusive means small, poorly fitted or top-dose-only effect, or another doubt; inactive means no such curve, though single readings can be large; an effect the other way counts as inactive or inconclusive. Potency means the concentration at half of the fitted maximal effect.

SMILES | HP1b binding inh | Sfp PPTase inh | JMJD2A Tudor | L3MBTL1 block | BAZ2B inh | G9a block
COc1ccc(-n2c(CNC(=O)COc3ccc(Cl)cc3)n[nH]c2=S)cc1 | -5.9% | 8.3% | 12.6µM* | 11.1% | -6.4% | 2.51µM*
COCCCNCCOCCOc1ccc(C)cc1Br | 19.0% | ? | 50.1µM* | 27.5% | ? | ?
COc1ccc2[nH]c(C(=O)O)c(NS(=O)(=O)c3ccc(C)c(C)c3)c2c1 | 49.5% | 12.3% | -19.2% | nt | -32.5% | 44.7µM*
CCOc1ccc(C(=O)c2cn(CC(=O)Nc3cccc(OC)c3)c3cc4c(cc3c2=O)OCCO4)cc1 | 39.9% | nt | -29.1% | nt | 1.5% | 17.0%[59 µM]
Cc1cc(C)nc(N/N=C/c2sccc2C)n1 | 0.6% | 7.5% | 12.6µM* | -5.9%[11.4 µM] | -7.3% | 0.5%
CCOc1ccc(-c2cc3c(=O)n(CC(=O)NCc4ccc(Cl)cc4)ccn3n2)cc1 | 9.3% | nt | -14.2% | nt | -4.0% | 4.7%[59 µM]
COc1cccc(N/C=C/C(=O)c2ccc(Br)cc2)c1 | 79.8% | nt | 6.8% | nt | nt | nt
O=C(c1ccncc1)N1CCC[C@@]2(CCN(Cc3ccncc3)C2)C1 | nt | 13.2% | nt | nt | nt | 4.9%[12.7 µM]
COc1ccc(-c2csc(Nc3ccc(S(=O)(=O)Nc4cc(OC)nc(OC)n4)cc3)n2)cc1 | ? | ? | ? | -10.6% | 44.7µM* | -11.7%[59 µM]
S=C(NC1CCCCC1)N1CCn2cccc2C1c1cccnc1 (centres undefined) | -27.0% | 2.1% | -35.9% | nt | ? | 70.8µM*
Cc1ccc(-c2csc3ncnc(OCC(=O)NC(=O)NCc4ccco4)c23)cc1 | 12.6% | ? | -34.0% | ? | ? | 56.2µM*
O=C(c1cc2nc(-c3ccco3)cc(C(F)(F)F)n2n1)N1CCCCCC1 | 31.2% | 56.2µM* | 5.6% | 15.2% | nt | ?
O=C(Cc1cccc2ccccc12)Nc1ccccc1Br | 36.4% | 8.5% | -9.3% | 9.0% | 6.7% | 23.3%
CCC(=O)N1CCc2cc(Br)cc(S(=O)(=O)CCC(=O)NCc3ccc(C)cc3)c21 | 19.5% | nt | -13.7% | nt | 0.0% | 1.5%[59 µM]
O=[N+]([O-])c1ccc(O)c(CN2CCCCCC2)c1 | 11.0% | ? | -10.3% | -6.0%[2.29 µM] | 3.3% | 1.1%[0.501 µM]
Cc1ccc(NC(=O)CC2Oc3ccccc3NC2=O)c(C)c1 (centres undefined) | 41.2% | -6.7% | -9.7% | nt | 5.6% | ?
Cc1nc(N)sc1-c1csc(Nc2ccccn2)n1 | -46.2% | 56.2µM* | 79.4µM* | -7.8% | -37.9% | ?
CC(C)(C)OC(=O)N1CCC(c2c(C(=O)NC3CCCCC3)cnn2-c2ccc(F)cc2F)CC1 | 30.4% | nt | -4.2% | nt | 7.5%[57.1 µM] | 9.1%[59 µM]
O=C(Nc1ccc([N+](=O)[O-])cc1)c1nc[nH]c1C(=O)NC1CCCCC1 | 19.6% | 4.5% | -21.4% | 2.8% | 50.1µM* | 19.8%[59 µM]
O=C(O)c1ccc(N2C(=O)CC(N3CCN(c4ccc(Cl)cc4)CC3)C2=O)cc1 (centres undefined) | 47.2% | 5.6% | -16.8% | 10.1% | ? | 44.7µM*
O=c1[nH]n2c(C(F)(F)F)cc(C3CC3)nc2c1N=Nc1ccccc1 | -18.5% | -7.1% | ? | nt | ? | -1.6%
Cc1ccc(NC(=O)/C=C\C(=O)N(c2ccc(C(C)C)cc2)C(C(=O)NCc2ccco2)c2ccc(Cl)cc2)cc1 (centres undefined) | 24.3% | nt | -27.5% | nt | -17.3% | ?
COc1cc([N+](=O)[O-])cc(/C=N/NC(=O)Cn2nccc2C)c1O | -11.4% | 15.5% | -33.1%[11.4 µM] | nt | 44.7µM* | 4.1%
CCOC(=O)C(NC(=O)c1ccccc1Cl)(Nc1sc2c(c1C(N)=O)CCC2)C(F)(F)F (centres undefined) | 16.9% | ? | -19.6% | 3.4% | -0.8% | 28.2µM*
Oc1c(C(Nc2ccccn2)c2ccccc2F)ccc2cccnc12 (centres undefined) | 12.3% | nt | 14.1µM* | nt | 20µM* | ?
O=C(NCc1ccccc1)c1ccc2c(c1)N(Cc1ccc(F)cc1)CCS2 | 58.1% | nt | -25.2% | nt | -15.6% | 7.0%[59 µM]
COc1cccc(CNC(=O)CN(C)S(=O)(=O)c2ccc3[nH]c4c(c3c2)CCCC4)c1 | -1.7% | nt | ? | nt | -33.8% | 12.6µM*

Assay outcomes (PubChem BioAssay)
